Bioassay records as filed in PubChem.
Yeast superoxide – reduction of superoxide in aged yeast, primary screen, HTS; S. cerevisiae aged cells, superoxide DHE fluorescence; hits give low values; superoxide response (% of plate mean), % at 10 µM; 0.18% of 330,000 active;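 active means superoxide response under a set limit, about three screen SD below normal, cut at about 65% in these data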;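 further: yeast aged for seven days with compound at 30 °C before DHE staining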
dFosB activator – activators of delta FosB homodimer, primary screen, biochemical, fluorescence polarization, TAMRA-CDK5 oligo, single point. Protein FosB (Mus musculus), P13346. purified delta FosB; percent of positive-control signal above neutral wells. activation, % at 25 µM. 0.99% of 340,000 active. AID 493131, 2011;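 active means mean activation above about 17%, with every replicate also reaching it, limit read from the data, passing the limit was not always enough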
Target sequence (P13346 whole entry, looked up): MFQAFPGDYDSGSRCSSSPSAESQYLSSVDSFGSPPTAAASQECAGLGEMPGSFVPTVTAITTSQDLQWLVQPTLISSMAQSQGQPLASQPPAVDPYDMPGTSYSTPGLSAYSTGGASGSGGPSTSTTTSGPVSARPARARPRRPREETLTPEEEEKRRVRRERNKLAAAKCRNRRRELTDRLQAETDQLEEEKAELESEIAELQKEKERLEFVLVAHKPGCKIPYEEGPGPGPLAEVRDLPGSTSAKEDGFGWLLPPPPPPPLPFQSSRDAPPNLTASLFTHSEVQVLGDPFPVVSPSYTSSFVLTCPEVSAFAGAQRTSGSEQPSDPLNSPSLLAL
UBC13 polyUb – UBC13 polyubiquitin chain formation inhibitors, primary screen, biochemical, TR-FRET, uHTS. Ubiquitin-conjugating enzyme E2 N (Homo sapiens), P61088. inhibition, % at 20 µM. 0.47% of 330,000 active; in the data active means inhibition above about 45%, passing the limit was not always enough
Target sequence (P61088 whole entry, looked up): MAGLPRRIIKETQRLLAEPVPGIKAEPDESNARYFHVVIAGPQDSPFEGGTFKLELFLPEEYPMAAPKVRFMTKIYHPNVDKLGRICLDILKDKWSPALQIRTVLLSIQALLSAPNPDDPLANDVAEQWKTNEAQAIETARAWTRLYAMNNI
NALP1 inh – NALP1 inflammasome inhibitors in reconstituted yeast, colorimetric, S. cerevisiae, triplicate retest; inhibition, % at 10 µM; S. cerevisiae NALP1/ASC/caspase-1 growth, X-gal OD620, 72 h; 0.61% of 280,000 active; AID 2071, 2009; in the data active means inhibition mostly above about 24%, no sharp cut-off; inactive means mostly below about 32%
NR3A LBD binder – binders of NR3A ligand-binding domain, primary screen, biophysical, differential scanning fluorimetry, uHTS; NR3A LBD differential scanning fluorimetry, Tm shift; 0% = protein alone, 100% = glycine-bound protein; Tm shift relative to glycine control, % at 25 µM; 2.5% of 340,000 active; AID 1259313, 2017;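 active means melting temperature shift of at least 10% of the positive control shift, at one fixed dose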
Of the large screens only hits and unclear results are named; the others gave an inactive call. The list is not random: actives were taken first. Their share in the collection is about 4.3%.

Cc1cc(C)c2[nH]c(C)c(CN3CCCCCC3)c(=O)c2c1	none
Cc1cc(C)cc(N(CC(=O)Nc2ccc(Br)cc2)S(=O)(=O)c2c(C)[nH]c(=O)[nH]c2=O)c1	none
C#CCOCCOCCOCCNc1nc(N2CCN(C(=O)Cn3cc(CCCCN)nn3)CC2)nc(N2CCN(C(=O)[C@H](C)n3cc(CCC(=O)O)nn3)CC2)n1	none (no result: Yeast superoxide, UBC13 polyUb, NALP1 inh)
O=Cc1sc(Nc2ccccc2)nc1Cl	none
CCc1ccc(O)c(-c2cc(C(=O)Nc3cccnc3)[nH]n2)c1	NR3A LBD binder 19.6 (no result: NALP1 inh)
CCN1CCc2c(sc(NC(=O)Nc3ccc(Cl)c(Cl)c3)c2C(N)=O)C1	dFosB activator 56.4, NR3A LBD binder 17.6 (no result: UBC13 polyUb)
Oc1ccc(CCNc2c3ccccc3nc3ccccc23)cc1O	dFosB activator 71
O=C(NCCc1c[nH]c2ccccc12)C(=O)c1c[nH]c2ccccc12	NR3A LBD binder 25
COC(=O)c1c(NC(=O)COC(=O)c2ccc(NC(=O)CC#N)cc2)sc2c1CCCCC2	NR3A LBD binder 19.1
O=C1Nc2cc(Cl)ccc2Nc2cscc21	none (no result: NALP1 inh)
COc1ccc(C2CC(c3ccccc3)=NN2c2ccc(Cl)c(C(=O)O)c2)cc1 (stereo unspecified)	NR3A LBD binder 13
CC(C)(C)C(=O)NC(NC(=S)Nc1sc2c(c1C#N)CCCC2)C(Cl)(Cl)Cl (stereo unspecified)	NR3A LBD binder 16
CCc1ccc2nc(NC(=O)C3CCN(c4ncnc5sc(C)c(C)c45)CC3)sc2c1	none (no result: NALP1 inh)
CC(C)=NN/C(N)=N/C(=S)Nc1ccc(C)cc1	NR3A LBD binder 13
Cc1ccc2[nH]c3c(c2c1)CCCC3NCCO (stereo unspecified)	none
Cc1ccc(NC(=O)CC2S/C(=N/N=C3/NC(=O)CS3)NC2=O)cc1 (stereo unspecified)	none
OC(COCc1ccc2c(c1)OCO2)CN1CCN(Cc2ccccc2)CC1 (stereo unspecified)	none
O=C(Nc1cccc(S(=O)(=O)Nc2ccccc2Cl)c1)c1ccc(N2CCCC2)c([N+](=O)[O-])c1	NR3A LBD binder 11
CS(=O)(=O)N(CC(=O)N1CCc2ccccc2C1)c1ccccc1F	none (no result: dFosB activator, NALP1 inh)
O=C1[C@@H]2Cc3c([nH]c4ccccc34)C(c3ccccc3)N2C(=O)CN1C1CCN(Cc2ccccc2)CC1 (stereo partly specified)	none
C#CCOCCOCCOCCNc1nc(N2CCN(C(=O)[C@H](Cc3ccc(O)cc3)n3cc([C@@H](N)C(C)CC)nn3)CC2)nc(N2CCN(C(=O)[C@H](Cc3cc4ccccc4[nH]3)n3cc([C@@H](N)Cc4ccc(O)cc4)nn3)CC2)n1 (stereo partly specified)	UBC13 polyUb 78 (no result: dFosB activator, NALP1 inh, NR3A LBD binder)
Cc1cc(C)cc(Oc2cc(NC(=O)c3cn(C)nc3C)cc([N+](=O)[O-])c2)c1	NR3A LBD binder 13
CN(CCc1nc2ccc(Cl)cc2[nH]1)Cc1nc(CC2CC2)no1	none
Cc1[nH]c2ccccc2c1C(=O)C(=O)NC1CC1	none
CC1CCCC(NC(=O)COC(=O)Cc2ccc(Br)cc2)C1C (stereo unspecified)	NALP1 inh 17.7
Cc1ccc(O)c(N=Cc2sc3ccccc3c2Cl)c1	none
CCOC(=O)Cc1csc(NC(=O)c2cccs2)n1	none
CC(=O)c1sc(NC(=O)CCN2C(=O)c3ccccc3C2=O)nc1C	NR3A LBD binder 17
O=C(CN1CCN(S(=O)(=O)c2cccc(Cl)c2)CC1)NCC1(N2CCOCC2)CCCCC1	none (no result: NALP1 inh)
OC(COc1ccc(OCc2ccccc2)cc1)CN1CCOCC1 (stereo unspecified)	NALP1 inh 39.2
Cc1cc(OCc2cc(C(=O)N3CCCCCC3)no2)cc(C)c1Cl	NR3A LBD binder 11.1
Cc1cc(=O)nc2c3ccccc3n(CC(=O)NC(C)c3ccc4c(c3)OCCO4)n12 (stereo unspecified)	NR3A LBD binder 13.4
CC(=O)c1ccc(S(=O)(=O)NCCC(=O)OC(C)C(=O)Nc2ccc(F)cc2)cc1 (stereo unspecified)	none (no result: NALP1 inh)
O=C(/C=C/c1ccccc1)Nc1cc(S(=O)(=O)N2CCOCC2)ccc1N1CCCC1	none
CCn1c(SCC(=O)NCC2CCCO2)nnc1-c1ccc(Cl)cc1 (stereo unspecified)	none
CC(C)(Oc1ccc(Br)cc1Cl)C(=O)Nc1ccon1	NR3A LBD binder 13
O=C(COc1ccccc1)Nc1cccc(-c2ccc(N3CCOCC3)nn2)c1	none (no result: NALP1 inh)
CCc1cccc(OCC(=O)Nc2ccc(S(=O)(=O)N3CCCC3)cc2)c1	none
COc1cc(C(F)(F)F)c(C(=O)N(C)Cc2cccc(Cl)c2)cn1	NR3A LBD binder 14
O=C(Nc1ncccc1O)c1ccc(Oc2ccccc2)cc1	NALP1 inh 43
Nc1ccc(C(=O)N2CCN(S(=O)(=O)c3ccc4c(c3)OCCO4)CC2)cc1[N+](=O)[O-]	none
S=C(Nc1ccc2cn[nH]c2c1)Nc1ccc(Cl)cc1Cl	NR3A LBD binder 12.6
CCS(=O)(=O)c1ccc(O)c(NC(=O)c2ccc(S(=O)(=O)N3CCCCCC3)cc2)c1	none (no result: NALP1 inh)
COc1cc(C(=O)Nc2ccc(O)cc2)ccc1OC(C)=O	NR3A LBD binder 32
Cc1ccc(COc2ccc(/C=N/O)cc2)cc1	none
CC(=O)O[C@@H]1[C@@H](O)[C@@H](O)[C@H](Oc2c(-c3ccc(O)cc3)oc3c(CC=C(C)C)c(O)cc(O)c3c2=O)O[C@H]1C	UBC13 polyUb 46.5 (no result: dFosB activator, NALP1 inh)
CCCCc1ccc(NC(=S)N2CCCC(C)C2)cc1 (stereo unspecified)	none
O=C(/C(=C/c1ccccc1)n1cncn1)c1ccc(Cl)cc1Cl	NALP1 inh 43
O=C(O)C(C(O)c1ccccc1)[n+]1ccccc1 (stereo unspecified)	none (no result: NALP1 inh)
Cc1nc(NCc2ccccc2)sc1C(=O)Nc1ccccc1	none
O=C(CN1C(=O)NC2(CCCCC2)C1=O)NCCCSc1ccccc1	none (no result: NALP1 inh)
CC1(C)Nc2cccc3cccc(c23)N1	none (no result: Yeast superoxide, UBC13 polyUb, NALP1 inh)
Cn1c(SCC(=O)Nc2ccccc2)nnc1-c1ccc(NC(=O)CCc2ccccc2)cc1	none
COc1ccc(OC)c(Nc2nc(N(C)c3ccccc3)nc(N)c2[N+](=O)[O-])c1	NR3A LBD binder 12
Cc1ccc(-c2nc(C=Nc3ccc(O)cc3)c(O)o2)cc1	NR3A LBD binder 11.3 (no result: Yeast superoxide, UBC13 polyUb)
CCCCCn1c(NC(=O)c2ccco2)c(S(=O)(=O)c2ccc(C)cc2)c2nc3ccccc3nc21	NR3A LBD binder 15
Oc1c(Br)cc(Br)cc1CNc1cnc2ccccc2c1	NR3A LBD binder 24
CCc1ccc(NC(=O)C(C)OC(=O)c2ccc(NS(=O)(=O)c3ccc(C)c([N+](=O)[O-])c3)cc2)cc1 (stereo unspecified)	NR3A LBD binder 13
COc1cc2cc(C)c(Br)c(OC)c2cc1OC	none (no result: Yeast superoxide, UBC13 polyUb, NALP1 inh)
CNc1nc(Cl)c(SC)c(NCc2cccc(OC)c2)n1	NR3A LBD binder 17
CCN(C[C@H]1N[C@@](Cc2ccccc2)(C(=O)OC)[C@H]2C(=O)N(Cc3ccccc3)C(=O)[C@@H]12)C(=O)COc1ccccc1	none (no result: NALP1 inh)
COc1cc(N2CCCC2)c(OC)cc1/C=C(/C#N)c1cccc(F)c1	NALP1 inh 44 (no result: UBC13 polyUb)
CC1(C)Cc2c(sc3ncnc(NN)c23)CO1	none
Cc1ccc(Oc2cc(NC(=O)CCCn3nc([N+](=O)[O-])c(Cl)c3C)cc([N+](=O)[O-])c2)cc1	none
CCOC(=O)C1=C(C)OC(N)=C(C#N)C1c1ccsc1 (stereo unspecified)	NR3A LBD binder 11
CCCCCc1cc(=O)oc2c(C(CCN3CCN(c4ccccc4)CC3)c3ccc4c(c3)OCO4)c(OC)cc(OC)c12 (stereo unspecified)	none
